A number with no mark means an inactive call. Calls come from the whole dose curve; as a rule, active = well fitted curve in the direction sought with a large enough effect; inconclusive = small, poorly fitted or top-dose-only effect, or another doubt; inactive = no such curve, though single readings can be large; an effect the other way counts as inactive or inconclusive. Results filed as inconclusive are left out.

One test has as its target Luciferin 4-monooxygenase (Photinus pyralis) (UniProt P08659). The experiment in a line: Primary firefly luciferase (FLuc) qHTS assay for identification of artifact compounds. (AID 1845220).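 Note: plate controls were DMSO vehicle for no effect and no enzyme for full effect; nearly all actives have a fitted effect of over 60% in size.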 The note with it: purified firefly luciferase, luminescence, 5 min; series mostly up to 54.1 µM; activity change, negative = inhibition: at the top concentration. The procedure, abridged:
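FLuc 10 nM; luciferin 10 uM; ATP 10 uM; Tris-acetate pH 7.6, Mg-acetate 10 mM; 15 min RT preincubation; 5 min reaction; luminescence.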
(In general: Quantitative high-throughput screening tests each substance at several concentrations.)
For `CC1=CC(=O)CC2C1(O)CCC(C)C21CC(c2ccoc2)OC1=O` (stereo not drawn), the “activity change, negative = inhibition” value is -13.2%. Consider `COC(=O)C1=CO[C@@H](O[C@@H]2O[C@H](CO)[C@@H](O)[C@H](O)[C@H]2O)[C@@H]2C(COC(C)=O)=C[C@H](O)[C@H]12`, for which the “activity change, negative = inhibition” value is 1.9% [at 25.7 µM]. On the same count and under the same terms, for `O=C1NC(=O)C(c2cn(-c3ccccc3)nc2-c2ccc(F)cc2)N1` (stereo not drawn) the value was -1.1%; for `COC(=O)c1ccnc(-c2cc(C(=O)NCCc3ccccc3)ccn2)c1`, -2.93%.

Regarding `COc1ccc([C@@]2(O)c3c(ccc4c3OC(C)(CCC=C(C)C)C=C4)NC(=O)[C@@H]2OC)cc1` (stereo partly drawn), the “activity change, negative = inhibition” value is 3.64% [at 25.7 µM].

System in another test: not listed separately
As to the kind of experiment: Primary fluorescence-based thiol-reactive (MSTI) qHTS assay for identification of artifact compounds. (AID 1845221).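 Note: thiol-reactive compounds lower the probe fluorescence signal; nearly all actives have a fitted effect of over 65% in size.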 The note with it: MSTI thiol-reactivity probe, 1 h; series mostly up to 53.8 µM; activity change, negative = thiol reactive: at the top concentration. The method, boiled down: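 Thiol-reactive compounds detected by quenching of 4 uM MSTI fluorescence (525/598 nm) after 1 h room-temperature dark incubation in PBS pH 7.4, 2% DMSO. qHTS titration; percent inhibition Hill-fitted against Acetyl-MSTI/MSTI controls.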
Take `CC(C)(C)NC(=O)[C@@H](c1cccnc1)N(C(=O)c1ccco1)c1ccc(C(C)(C)C)cc1`: the “activity change, negative = thiol reactive” value was -5.49%.

Consider `C=C(C(=O)O)C1CC2=C(C)CCCC2(C)C[C@@H]1O` (stereo partly drawn), for which the “activity change, negative = thiol reactive” value is -10.4%. Same read-out and setting: for `CSc1ccc(C(=O)N[C@@H]2CCCC[C@@H]2NC(=O)CNC(=O)c2cc(C(F)(F)F)ccc2NC(=O)NC(C)C)cc1` the value was 194%; for `CC(=O)OCC1(O)CCC2C(COC3OC(CO)C(O)C(O)C3OC(=O)/C=C/c3ccc(O)cc3)=COC(OC(=O)CC(C)C)C21` (stereo not drawn), -16.5% [at 25.6 µM].

With `COc1ccc([C@@]2(O)c3c(ccc(CC=C(C)C)c3O)NC(=O)[C@@H]2OC)cc1`, the “activity change, negative = thiol reactive” value was 98.4%. Still for that read-out and setting: for `C[C@@H]1O[C@@H](O[C@@H]2[C@@H](O)[C@H](O[C@H]3CC[C@@]4(C)C(CC[C@]5(C)C4CC=C4[C@@H]6CC(C)(C)CC[C@]6(C(=O)O[C@@H]6O[C@H](CO)[C@@H](O)[C@H](O)[C@H]6O)CC[C@]45C)C3(C)C)O[C@H](C(=O)O)[C@H]2O)[C@H](O)[C@H](O)[C@H]1O` (stereo partly drawn) the value was 312% [at 11.5 µM]; for `COc1ccc(C2COc3cc(O)ccc3C2)c(O)c1` (stereo not drawn), 5.52%. Consider `C=C1[C@H](OC(C)=O)[C@H]2[C@@H](OC(C)=O)[C@](C)(OC(C)=O)C[C@]2(OC(C)=O)C(=O)[C@H](C)/C=C/C(C)(C)C(=O)[C@H](OC(=O)C(C)C)[C@H]1OC(C)=O`, for which the “activity change, negative = thiol reactive” value is 16.3% [at 25.6 µM].

`Cc1ccccc1C#Cc1ccc(CCC(=O)O)cc1`: the “activity change, negative = thiol reactive” value was 127%. Same read-out and setting: for `COc1cc(Br)c(S(=O)(=O)Nc2ccc(C(F)(F)F)c(O[C@@H]3CCN(C)C3)c2)cc1OC` the value was 67.2%. Still for that read-out and setting: for `COC(=O)CC1CC(c2ccc(O)cc2)=NO1` (stereo not drawn) the value was -3.13%. The same measure, in the same setting: for `COC(=O)C1=CO[C@@H](O[C@@H]2O[C@H](CO)[C@@H](O)[C@H](O)[C@H]2O)[C@@H]2C(COC(C)=O)=C[C@H](O)[C@H]12` the value was -11.9% [at 25.6 µM]; for `O=C1NC(=O)C(c2cn(-c3ccccc3)nc2-c2ccc(F)cc2)N1` (stereo not drawn), 110%.

Values taken from PubChem BioAssay (NCATS).
